# Targets with a hit are over-represented here; the source holds about 7,900 in all. About 0.6% of all pairs of compound and target were hits. A number with no mark means an inactive call.
# Tests used:
# Experiment in all cases: log2 fold change, soluble protein after heating vs DMSO (PISA); higher = thermal stabilisation; K562 cells, 10 uM, 30 min; active = over 0.2 and 3.5 SD of the protein, either way, in both replicates (recomputed)
# [1] = compound: CC[C@@H]1C(=O)N(C)c2cnc(Nc3ccc(C(=O)NC4CCN(C)CC4)cc3OC)nc2N1C1CCCC1
# In short: (§1)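 Values are thermal stability changes relative to control samples and are taken from duplicates. They are stated as log2 fold changes. Before quantification by TMTpro 16plex LC-MS/MS with equalised channel sums, K562 cells at 2×10^6 cells/mL were treated with 10 μM compound for 30 min, heated in aliquots for 3 min across 48°C-58°C, pooled, extracted in PBS with 0.5% NP-40 at 4°C, and centrifuged at 21,000xg for 90 min to give the soluble supernatant.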
# [2] = compound: CC[C@@H]1C(=O)N(C)c2cnc(Nc3ccc(C(=O)N[C@H]4CC[C@H](N5CCN(CC6CC6)CC5)CC4)cc3OC)nc2N1C(C)C [volasertib]
# In short: as §1
# [3] = compound: CC[C@H](C)N1C=C(C2=C(C=C(C=C21)C3=CN=C(C=C3)N4CCNCC4)C(=O)NCC5=C(C=C(NC5=O)C)C)C
# In short: as §1
# [4] = compound: CC[C@H](C)[C@@H](C(=O)N[C@@H]([C@@H](C)O)C(=O)N[C@@H](CC(C)C)C(=O)[C@]1(CO1)C)NC(=O)[C@H]([C@@H](C)CC)N(C)C(=O)C [epoxomicin]
# In short: as §1
# [5] = compound: CCn1c(C(=O)N(C2CC2)C2CC2)cc2c3c(ncn3C)c(Nc3cc(C)n(C)n3)nc21
# In short: as §1
# [6] = compound: CCn1cc(-c2ccnc3[nH]c(-c4cccc(CN(C)C)c4)cc23)c(-c2ccc(NC(=O)N(C)C)cc2)n1
# In short: as §1
# [7] = compound: CN(C)CC(=O)Nc1ccc2[nH]c(=O)c3ccccc3c2c1
# In short: as §1
# [8] = compound: CN(CCOC1=CC=C(C=C1)C[C@H]2C(=O)NC(=O)S2)C3=CC=CC=N3 (racemic) [rosiglitazone]
# In short: as §1
# [9] = compound: CN1C2=C(C3=C1C(=O)N(N=C3)CC4=CC(=CC=C4)N)SC(=C2)S(=O)C
# In short: as §1
# [10] = compound: CN1CCC(CNc2ccc3ncc(-c4cccc(OC(F)(F)F)c4)n3n2)CC1
# In short: as §1
# [11] = compound: CN1CCN(CCOc2cc(OC3CCOCC3)c3c(Nc4c(Cl)ccc5c4OCO5)ncnc3c2)CC1 [saracatinib]
# In short: as §1
# [12] = compound: CN1CCN(c2nc(C3=C(c4c[nH]c5ccccc45)C(=O)NC3=O)c3ccccc3n2)CC1 [sotrastaurin]
# In short: as §1
# [13] = compound: CN1CC[C@H](c2c(O)cc(O)c3c(=O)cc(-c4ccccc4Cl)oc23)[C@H](O)C1 [alvocidib]
# In short: as §1
# [14] = compound: CN1CCc2c(c3ccccc3n2Cc2ccc(C(=O)NO)cc2)C1 [Tubastatin A]
# In short: as §1
# [15] = compound: CNC(=O)C1=CC=CC=C1NC2=NC(=NC=C2Cl)NC3=C(C=C(C=C3)N4CCOCC4)OC
# In short: as §1
# [16] = compound: CNC(=O)c1ccc(Nc2ncc(C(F)(F)F)c(NCc3nccnc3N(C)S(C)(=O)=O)n2)cc1 [defactinib]
# In short: as §1
# [17] = compound: CNCc1ccc(-c2[nH]c3cc(F)cc4c3c2CCNC4=O)cc1 [rucaparib]
# In short: as §1
# [18] = compound: CNc1nc(-c2ccc3c(N)n[nH]c3c2)cc(N2C[C@@H](C(=O)NC3CCCCC3)CC[C@H]2C)n1
# In short: as §1
# [19] = compound: COC(=O)N[C@@H](C)CNc1nccc(-c2cn(C(C)C)nc2-c2cc(Cl)cc(NS(C)(=O)=O)c2F)n1 [encorafenib]
# In short: as §1
# [20] = compound: COC(=O)[C@H](CCSC)NC(=O)C1=C(C=C(C=C1)NC[C@H](CS)N)C2=CC=CC=C2
# In short: as §1
# UniProt Q49A26, sequence (Q49A26 whole entry, looked up): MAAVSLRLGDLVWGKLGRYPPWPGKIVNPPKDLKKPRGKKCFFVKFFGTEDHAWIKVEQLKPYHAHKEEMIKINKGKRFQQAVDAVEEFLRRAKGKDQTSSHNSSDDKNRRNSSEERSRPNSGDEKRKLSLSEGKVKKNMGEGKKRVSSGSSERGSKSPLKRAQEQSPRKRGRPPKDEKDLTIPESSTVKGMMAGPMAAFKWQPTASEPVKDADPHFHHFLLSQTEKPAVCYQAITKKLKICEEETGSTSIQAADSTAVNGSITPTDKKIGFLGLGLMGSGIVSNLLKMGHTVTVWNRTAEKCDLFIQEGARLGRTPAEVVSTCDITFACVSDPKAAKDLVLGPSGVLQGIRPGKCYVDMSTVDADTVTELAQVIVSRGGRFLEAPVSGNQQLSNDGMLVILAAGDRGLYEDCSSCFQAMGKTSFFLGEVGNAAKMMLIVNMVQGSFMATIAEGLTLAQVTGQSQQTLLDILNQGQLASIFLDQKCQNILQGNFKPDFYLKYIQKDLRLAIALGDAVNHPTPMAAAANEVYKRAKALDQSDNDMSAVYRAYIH
# UniProt Q9BUP3, sequence (Q9BUP3 whole entry, looked up): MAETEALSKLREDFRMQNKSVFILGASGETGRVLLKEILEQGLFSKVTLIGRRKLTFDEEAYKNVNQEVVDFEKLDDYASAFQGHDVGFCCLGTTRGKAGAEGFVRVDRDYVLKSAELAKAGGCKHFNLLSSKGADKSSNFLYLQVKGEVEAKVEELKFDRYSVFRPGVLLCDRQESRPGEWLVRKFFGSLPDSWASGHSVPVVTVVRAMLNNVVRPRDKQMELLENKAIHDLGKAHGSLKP
# UniProt P11142, sequence (P11142 whole entry, looked up): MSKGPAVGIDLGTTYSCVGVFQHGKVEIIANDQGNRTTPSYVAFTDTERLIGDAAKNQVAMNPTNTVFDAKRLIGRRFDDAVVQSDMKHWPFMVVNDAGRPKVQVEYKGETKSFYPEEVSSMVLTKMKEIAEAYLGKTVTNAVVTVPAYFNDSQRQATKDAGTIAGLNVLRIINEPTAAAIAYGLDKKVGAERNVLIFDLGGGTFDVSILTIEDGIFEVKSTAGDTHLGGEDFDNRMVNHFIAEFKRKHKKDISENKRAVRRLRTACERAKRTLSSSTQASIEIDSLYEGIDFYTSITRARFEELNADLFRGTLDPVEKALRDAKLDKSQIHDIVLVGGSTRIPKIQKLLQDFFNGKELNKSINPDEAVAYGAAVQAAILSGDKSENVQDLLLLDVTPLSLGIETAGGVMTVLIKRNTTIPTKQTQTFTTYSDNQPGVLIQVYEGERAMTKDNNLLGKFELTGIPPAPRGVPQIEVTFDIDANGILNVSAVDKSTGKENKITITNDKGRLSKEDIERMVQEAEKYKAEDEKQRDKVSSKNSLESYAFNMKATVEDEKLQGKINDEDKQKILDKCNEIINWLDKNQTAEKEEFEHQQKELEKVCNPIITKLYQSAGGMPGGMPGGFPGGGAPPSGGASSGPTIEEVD
# UniProt P16278, sequence (P16278 whole entry, looked up): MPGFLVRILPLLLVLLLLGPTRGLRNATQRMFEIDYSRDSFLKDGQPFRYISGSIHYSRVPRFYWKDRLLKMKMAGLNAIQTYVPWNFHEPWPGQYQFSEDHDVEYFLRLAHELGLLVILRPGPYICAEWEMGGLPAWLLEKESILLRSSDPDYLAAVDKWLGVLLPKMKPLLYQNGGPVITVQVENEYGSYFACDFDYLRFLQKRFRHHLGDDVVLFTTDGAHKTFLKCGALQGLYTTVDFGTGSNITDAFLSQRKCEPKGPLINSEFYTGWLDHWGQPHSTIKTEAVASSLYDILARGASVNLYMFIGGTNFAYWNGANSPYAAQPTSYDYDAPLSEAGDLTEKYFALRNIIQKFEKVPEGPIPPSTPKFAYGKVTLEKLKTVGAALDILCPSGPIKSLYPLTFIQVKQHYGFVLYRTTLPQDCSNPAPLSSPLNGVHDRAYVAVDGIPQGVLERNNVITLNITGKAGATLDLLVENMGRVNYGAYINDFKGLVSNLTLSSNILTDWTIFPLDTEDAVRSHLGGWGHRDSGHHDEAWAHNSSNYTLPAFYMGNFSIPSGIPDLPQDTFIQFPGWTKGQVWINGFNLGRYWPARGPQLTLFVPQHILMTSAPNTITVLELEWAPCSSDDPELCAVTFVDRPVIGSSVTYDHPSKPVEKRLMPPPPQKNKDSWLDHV
# UniProt P60520, sequence (P60520 whole entry, looked up): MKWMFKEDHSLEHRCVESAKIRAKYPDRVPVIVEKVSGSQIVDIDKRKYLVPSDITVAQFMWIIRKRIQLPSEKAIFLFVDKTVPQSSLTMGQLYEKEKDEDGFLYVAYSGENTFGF
# UniProt Q92769, sequence (Q92769 whole entry, looked up): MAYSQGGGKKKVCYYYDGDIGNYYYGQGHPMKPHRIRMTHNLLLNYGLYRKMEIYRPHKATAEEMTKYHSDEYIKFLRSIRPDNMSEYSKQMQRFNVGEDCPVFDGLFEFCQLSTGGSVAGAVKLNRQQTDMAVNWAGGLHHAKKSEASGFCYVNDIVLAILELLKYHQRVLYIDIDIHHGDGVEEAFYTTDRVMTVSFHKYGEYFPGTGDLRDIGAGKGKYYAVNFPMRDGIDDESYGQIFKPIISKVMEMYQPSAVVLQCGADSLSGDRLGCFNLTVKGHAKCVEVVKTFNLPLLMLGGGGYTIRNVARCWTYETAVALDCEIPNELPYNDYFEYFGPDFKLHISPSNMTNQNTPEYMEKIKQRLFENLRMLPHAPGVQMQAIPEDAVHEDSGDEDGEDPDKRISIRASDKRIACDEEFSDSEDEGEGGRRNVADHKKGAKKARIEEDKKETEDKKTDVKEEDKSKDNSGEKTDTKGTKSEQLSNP
# UniProt Q86UL3, sequence (Q86UL3 whole entry, looked up): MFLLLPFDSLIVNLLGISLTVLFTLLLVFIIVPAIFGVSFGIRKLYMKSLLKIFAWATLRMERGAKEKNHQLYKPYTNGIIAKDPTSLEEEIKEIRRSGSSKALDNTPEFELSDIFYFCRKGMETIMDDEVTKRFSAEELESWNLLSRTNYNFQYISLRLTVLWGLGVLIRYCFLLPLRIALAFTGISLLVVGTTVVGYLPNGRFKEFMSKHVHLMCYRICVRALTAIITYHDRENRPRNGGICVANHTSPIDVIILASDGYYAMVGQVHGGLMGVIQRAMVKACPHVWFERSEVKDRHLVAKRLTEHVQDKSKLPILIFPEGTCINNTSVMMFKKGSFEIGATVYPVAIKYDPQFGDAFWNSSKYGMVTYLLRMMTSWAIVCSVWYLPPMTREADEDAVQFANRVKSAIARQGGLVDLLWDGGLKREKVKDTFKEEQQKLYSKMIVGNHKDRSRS
# UniProt P06865, sequence (P06865 whole entry, looked up): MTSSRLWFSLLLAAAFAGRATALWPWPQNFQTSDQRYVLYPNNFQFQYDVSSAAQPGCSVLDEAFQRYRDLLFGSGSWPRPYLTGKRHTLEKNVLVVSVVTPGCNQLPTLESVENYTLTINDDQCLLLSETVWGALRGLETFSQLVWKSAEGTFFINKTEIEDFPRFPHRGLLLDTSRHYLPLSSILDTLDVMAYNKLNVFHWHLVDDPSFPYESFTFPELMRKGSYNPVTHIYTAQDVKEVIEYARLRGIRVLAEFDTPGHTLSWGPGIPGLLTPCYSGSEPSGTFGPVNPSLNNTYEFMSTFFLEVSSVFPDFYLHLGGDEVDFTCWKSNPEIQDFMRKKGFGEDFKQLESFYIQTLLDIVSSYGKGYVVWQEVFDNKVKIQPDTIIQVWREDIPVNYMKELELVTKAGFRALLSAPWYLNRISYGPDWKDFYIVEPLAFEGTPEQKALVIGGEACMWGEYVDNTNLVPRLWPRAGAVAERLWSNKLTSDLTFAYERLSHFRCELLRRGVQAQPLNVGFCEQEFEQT
# UniProt Q9BTY2, sequence (Q9BTY2 whole entry, looked up): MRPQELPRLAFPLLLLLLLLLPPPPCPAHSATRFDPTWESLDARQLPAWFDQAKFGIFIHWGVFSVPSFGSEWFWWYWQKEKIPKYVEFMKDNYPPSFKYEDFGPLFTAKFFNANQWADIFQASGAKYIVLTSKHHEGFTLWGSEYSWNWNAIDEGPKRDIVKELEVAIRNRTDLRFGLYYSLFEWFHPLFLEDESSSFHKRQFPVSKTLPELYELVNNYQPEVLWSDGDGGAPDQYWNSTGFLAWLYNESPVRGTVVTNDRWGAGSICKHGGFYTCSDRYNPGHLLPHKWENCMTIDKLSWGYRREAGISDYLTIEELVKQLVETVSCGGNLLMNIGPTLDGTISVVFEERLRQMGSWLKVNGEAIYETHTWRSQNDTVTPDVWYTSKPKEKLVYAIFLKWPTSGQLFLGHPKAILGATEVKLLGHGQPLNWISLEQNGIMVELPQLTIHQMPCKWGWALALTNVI
# UniProt P48507, sequence (P48507 whole entry, looked up): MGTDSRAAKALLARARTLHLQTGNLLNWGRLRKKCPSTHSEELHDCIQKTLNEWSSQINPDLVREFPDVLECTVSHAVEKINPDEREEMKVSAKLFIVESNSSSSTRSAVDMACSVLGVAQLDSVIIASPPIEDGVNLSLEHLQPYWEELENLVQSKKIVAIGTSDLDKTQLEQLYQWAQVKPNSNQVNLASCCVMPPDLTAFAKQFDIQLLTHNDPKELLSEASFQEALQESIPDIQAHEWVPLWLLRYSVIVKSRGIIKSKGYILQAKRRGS
# UniProt Q12894, sequence (Q12894 whole entry, looked up): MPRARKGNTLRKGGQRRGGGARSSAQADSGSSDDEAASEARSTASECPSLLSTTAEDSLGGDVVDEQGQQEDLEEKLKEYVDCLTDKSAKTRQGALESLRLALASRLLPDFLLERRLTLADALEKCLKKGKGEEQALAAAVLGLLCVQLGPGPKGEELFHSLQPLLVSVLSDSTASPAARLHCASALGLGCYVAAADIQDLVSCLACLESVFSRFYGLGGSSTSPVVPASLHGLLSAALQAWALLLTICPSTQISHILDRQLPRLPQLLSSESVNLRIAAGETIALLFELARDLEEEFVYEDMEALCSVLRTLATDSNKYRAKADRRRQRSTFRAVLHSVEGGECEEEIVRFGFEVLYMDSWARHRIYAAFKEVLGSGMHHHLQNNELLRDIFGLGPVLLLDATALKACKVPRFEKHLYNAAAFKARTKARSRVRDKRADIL
Target,log2 fold change [1],log2 fold change [2],log2 fold change [3],log2 fold change [4],log2 fold change [5],log2 fold change [6],log2 fold change [7],log2 fold change [8],log2 fold change [9],log2 fold change [10],log2 fold change [11],log2 fold change [12],log2 fold change [13],log2 fold change [14],log2 fold change [15],log2 fold change [16],log2 fold change [17],log2 fold change [18],log2 fold change [19],log2 fold change [20]
HIC2 (UniProt Q96JB3),0.028,-0.19,0.032,-0.134,0.126,0.128,-0.035,-0.185,0.164,-0.006,-0.152,-0.236,0.033,-0.034,-0.011,-0.008,0.142,-0.019,0.045,0.089
GABARAPL2 (UniProt P60520),-0.29 (active),-0.182,0.041,0.027,0.007,-0.049,-0.017,0.099,-0.07,-0.099,0.021,0.047,-0.008,0.045,0.011,-0.019,-0.111,-0.013,-0.02,-0.009
HEXA (UniProt P06865),-0.423 (active),-0.479 (active),-0.028,-0.012,0.022,-0.002,-0.021,0,-0.02,-0.63 (active),0.031,0.098,0.005,-0.145,-0.012,-0.008,-0.07,-0.018,0.003,0.016
GPAT4 (UniProt Q86UL3),-0.042,-0.046,-0.036,0.063,-0.01,-0.039,0.029,0.008,-0.063,0.143,0.042,0.046,-0.046,-0.039,0.04,-0.017,0.055,-0.069,-0.021,0.031
FLNA (UniProt P21333),-0.121,-0.375 (active),0.078,0.063,-0.074,-0.004,0.029,0.019,0.052,-0.12,-0.076,-0.161,-0.017,0.052,0.106,-0.042,0.1,0.017,0.089,-0.053
FUCA2 (UniProt Q9BTY2),-1.11 (active),-1.04 (active),0.001,-0.024,0.007,0.003,-0.019,-0.023,-0.033,-0.029,-0.013,-0.021,-0.003,-0.026,0.028,-0.045,-0.139,0.003,0.012,0.038
GCLM (UniProt P48507),-0.183,-0.41 (active),0.058,0.03,-0.049,-0.046,0.042,0.082,0.03,-0.112,0.012,-0.055,-0.126,0.061,0.155,-0.151,0.033,-0.045,0.048,-0.042
IFRD2 isoform 2 (UniProt Q12894),0.084,0.045,-0.261,-0.02,0,0.029,-0.319,0.225,-0.023,0.196,0.126,0.31,-0.017,-0.272,0.022,0.16,-0.549 (active),-0.095,-0.031,0.026
GLB1 (UniProt P16278),-0.707 (active),-1.11 (active),0.007,-0.01,0.038,0.057,0.002,-0.023,0.037,-0.751 (active),-0.011,0.059,-0.018,-0.032,0.034,0.004,0,0.002,0.003,0.036
HSPA8 (UniProt E9PK54),0.041,0.213,-0.003,-0.252,0.03,0.131,-0.06,0.042,0.11,0.128,-0.058,-0.054,0.332,-0.003,0.072,-0.012,-0.287,-0.033,0.051,0.048
HDAC2 (UniProt Q92769),0.024,-0.051,0.026,-0.049,-0.049,-0.001,-0.003,0,-0.041,0.056,-0.001,-0.02,-0.091,0.907 (active),-0.113,-0.035,-0.006,-0.015,-0.046,-0.006
GLYR1 (UniProt Q49A26),0.099,0.054,0.026,-0.074,-0.047,0.026,-0.038,-0.292,-0.019,0.041,0.007,0.028,0.14,-0.077,0.021,-0.029,0.211,0.04,-0.044,-0.033
HTATIP2 isoform 3 (UniProt Q9BUP3),-0.029,-0.168,0.035,0.008,0.02,-0.013,0.009,-0.025,-0.016,-0.148,-0.016,0.023,-0.113,-0.009,-0.001,-0.065,0.023,0.022,0.01,-0.016
HSPA8 (UniProt P11142),0.001,0.113,-0.007,0.008,0.012,-0.002,-0.037,-0.019,-0.034,0.079,0.067,0.007,0.01,-0.019,0.139,0.006,-0.029,-0.002,-0.009,0.042
HDAC6 (UniProt Q9UBN7),0.013,0.005,0.014,-0.069,-0.074,-0.157,0.068,-0.065,0.058,-0.04,-0.067,-0.013,-0.009,1.01 (active),-0.037,-0.028,-0.028,0.09,-0.135,-0.014

# From the supplement of paper PMC10849652
